Laboratory results taken from PubChem BioAssay AID1159580 (chemical genetic matrix, 2015).
Values joined by “and” are separate entries in the source; they are usually repeats but may differ in a detail not shown here. Equal values may be shown once. Among all 5,500 compounds or so, about 2,000 (36%) were called active. Roughly 18% stayed inconclusive and do not appear here. Cut-off read from the data, not from the text of the source: active = normalized growth mostly below about 0.91 (no sharp cut-off); inconclusive = no clear call, values can overlap the other calls; inactive = mostly above about 0.92. Some of the results follow.

Assay: chemical genetic growth profiling, strain panel (AID 1159580);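 note: tested at 20 µM; growth read once vehicle control cultures reached saturation at 30 °C; 1 = growth at the plate median or of vehicle wells; lower values mean less growth of the strain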
Conditions: S. cerevisiae deletion strains, growth OD

Measured: normalized growth

COc1ccccc1OCCNCC(O)COc1cccc2[nH]c3ccccc3c12 (stereo unspecified)
inactive: locus YAL013W, strain DEP1, active compounds read low 0.999 | locus YAL021C, strain ccr4, active compounds read low 1.01 | locus YAL026C, strain drs2, active compounds read low 1.01 | locus YAL030W, strain snc1, active compounds read low 1.02 | locus YBR009C, strain hhf1, active compounds read low 1.02 | locus YBR021W, strain FUR4, active compounds read low 0.988 | locus YBR023C, strain chs3, active compounds read low 1.01 | locus YBR171W, strain sec66, active compounds read low 1.02 | locus YBR229C, strain ROT2, active compounds read low 1 | locus YBR231C, strain swc5, active compounds read low 0.993 | locus YBR279W, strain paf1, active compounds read low 1 | locus YCL011C, strain gbp2, active compounds read low 1.01 | locus YCL016C, strain dcc1, active compounds read low 1.03 | locus YCL029C, strain bik1, active compounds read low 1.02 | locus YCL069W, strain vba3, active compounds read low 1.01 | locus YCR088W, strain abp1, active compounds read low 1.04 | locus YDL005C, strain med2, active compounds read low 1.02 | locus YDL035C, strain GPR1, active compounds read low 0.98 | locus YDL040C, strain nat1, active compounds read low 1.02 | locus YDL074C, strain BRE1, active compounds read low 0.957 | locus YDL101C, strain DUN1, active compounds read low 1.01 | locus YDL134C, strain PPH21, active compounds read low 1 | locus YDL185W, strain tfp1, active compounds read low 1.01 | locus YDL192W, strain arf1, active compounds read low 1.02 | locus YDR001C, strain nth1, active compounds read low 1.01 | locus YDR069C, strain doa4, active compounds read low 1 | locus YDR101C, strain arx1, active compounds read low 1.01 | locus YDR137W, strain rgp1, active compounds read low 1.05 | locus YDR150W, strain NUM1, active compounds read low 1 | locus YDR159W, strain sac3, active compounds read low 1.04 | locus YDR162C, strain NBP2, active compounds read low 0.974 | locus YDR195W, strain ref2 1 | locus YDR297W, strain sur2, active compounds read low 1.01 | locus YDR318W, strain mcm21, active compounds read low 1.01 | locus YDR334W, strain swr1, active compounds read low 1.03 | locus YDR335W, strain msn5, active compounds read low 1 | locus YDR388W, active compounds read low 1.01 | locus YDR392W, strain spt3, active compounds read low 1.01 | locus YDR502C, strain sam2, active compounds read low 1 | locus YEL003W, strain gim4, active compounds read low 1.02 | locus YEL037C, strain rad23, active compounds read low 1 | locus YEL061C, strain CIN8 (second series), active compounds read low 1 | locus YEL061C, strain CIN8, active compounds read low 0.997 | locus YER015W, strain faa2, active compounds read low 1.02 | locus YER016W, strain bim1, active compounds read low 0.986 | locus YER110C, active compounds read low 1.02 | locus YER111C, strain swi4, active compounds read low 1.02 | locus YER155C, strain BEM2 (second series), active compounds read low 1.02 | locus YER155C, strain BEM2, active compounds read low 0.986 | locus YER167W, strain BCK2, active compounds read low 1 | locus YFR010W, strain ubp6, active compounds read low 1.02 | locus YGL078C, strain dbp3, active compounds read low 1.02 | locus YGL086W, strain mad1, active compounds read low 1.01 | locus YGL167C, strain pmr1, active compounds read low 1.02 | locus YGL173C, strain kem1, active compounds read low 1.03 | locus YGL227W, strain vid30, active compounds read low 1.01 | locus YGL240W, strain doc1, active compounds read low 1.02 | locus YGL248W, strain PDE1, active compounds read low 1.01 | locus YGL253W, strain hxk2, active compounds read low 1.02 | locus YGR078C, strain PAC10, active compounds read low 0.968 | locus YGR135W, strain pre9, active compounds read low 1.01 | locus YGR229C, strain SMI1, active compounds read low 0.957 | locus YGR252W, strain gcn5, active compounds read low 0.948 | locus YHR013C, strain ard1, active compounds read low 1.03 | locus YHR027C, strain rpn1, active compounds read low 0.994 | locus YHR030C, strain SLT2, active compounds read low 1.01 and 0.992 | locus YHR079C, strain IRE1 (second series), active compounds read low 1.02 | locus YHR079C, strain IRE1, active compounds read low 0.999 | locus YHR094C, strain hxt1, active compounds read low 1.01 | locus YHR129C, strain ARP1, active compounds read low 1.01 | locus YHR142W, strain chs7, active compounds read low 1.03 | locus YHR200W, strain rpn10, active compounds read low 1.02 | locus YIL066C, strain RNR3, active compounds read low 1 | locus YIL073C, strain SPO22, active compounds read low 1.11 | locus YIL125W, strain kgd1, active compounds read low 1.02 | locus YIR030C, strain dcg1, active compounds read low 1.02 | locus YJL092W, strain hpr5, active compounds read low 1.01 | locus YJL095W, strain BCK1 (second series), active compounds read low 1.02 | locus YJL095W, strain BCK1, active compounds read low 0.976 and 1.01 | locus YJL115W, strain asf1, active compounds read low 1.01 | locus YJL129C, strain trk1, active compounds read low 1.02 | locus YJL134W, strain LCB3, active compounds read low 1 | locus YJL154C, strain vps35, active compounds read low 1.01 | locus YJL164C, strain tpk1, active compounds read low 1.02 | locus YJL166W, strain qcr8, active compounds read low 1.03 | locus YJL168C, strain set2, active compounds read low 1.01 | locus YJL187C, strain SWE1 (second series), active compounds read low 1.01 | locus YJL187C, strain SWE1, active compounds read low 1.01 | locus YJR043C, strain POL32, active compounds read low 0.998 | locus YJR066W, strain TOR1, active compounds read low 0.935 | locus YJR075W, strain HOC1, active compounds read low 0.983
